# Among all 1,300 compounds or so, about 980 (75%) were called active. Roughly 4% stayed inconclusive and do not appear here. This is one part of the list. Unmarked numbers belong to inactive results.
# Target: Sulfhydryl oxidase 1 (Homo sapiens) (UniProt O00391)
# Experiment: inhibition of human sulfhydryl oxidase QSOX1 – biochemical, HyperBlu H2O2 luminescence, HTS, primary screen (AID 1347420); also: values above 100% were filed as inconclusive
# Details: recombinant QSOX1, HyperBlu H2O2 luminescence, at 12.5 µM, active compounds read high; active = any value above zero unless noted
# Sequence of Sulfhydryl oxidase 1 (Homo sapiens) (O00391 whole entry, looked up): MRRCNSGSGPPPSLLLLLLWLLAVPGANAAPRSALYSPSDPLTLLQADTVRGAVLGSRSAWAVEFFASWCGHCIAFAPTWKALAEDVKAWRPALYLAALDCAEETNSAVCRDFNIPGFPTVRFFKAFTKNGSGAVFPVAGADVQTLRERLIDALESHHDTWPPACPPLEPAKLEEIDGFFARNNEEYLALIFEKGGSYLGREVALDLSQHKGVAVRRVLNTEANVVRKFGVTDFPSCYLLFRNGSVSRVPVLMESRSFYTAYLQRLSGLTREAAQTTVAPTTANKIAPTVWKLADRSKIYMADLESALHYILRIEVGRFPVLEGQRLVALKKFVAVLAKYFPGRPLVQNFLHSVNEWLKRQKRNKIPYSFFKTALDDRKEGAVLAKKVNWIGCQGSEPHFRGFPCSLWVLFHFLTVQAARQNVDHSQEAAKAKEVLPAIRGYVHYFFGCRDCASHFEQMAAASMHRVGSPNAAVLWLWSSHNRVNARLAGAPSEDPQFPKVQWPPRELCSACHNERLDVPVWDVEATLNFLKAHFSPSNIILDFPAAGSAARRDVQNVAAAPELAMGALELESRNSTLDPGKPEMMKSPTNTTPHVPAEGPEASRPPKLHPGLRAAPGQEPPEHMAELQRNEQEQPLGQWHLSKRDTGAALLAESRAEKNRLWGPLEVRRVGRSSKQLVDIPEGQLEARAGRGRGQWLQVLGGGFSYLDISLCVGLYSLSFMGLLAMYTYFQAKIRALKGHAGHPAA
row,SMILES,inhibition
1,CCCn1c(C)c(C(=O)c2ccc3ccccc3c2)c2ccccc21,-8.8% [setting not given]
2,CCCn1c(=O)c2[nH]c(C3CCCC3)nc2n(CCCOC(=O)c2ccc(S(=O)(=O)F)cc2)c1=O,10.4% (active)
3,CN[C@@H]1C[C@@H](c2ccc(Cl)c(Cl)c2)c2ccccc21,3.8% (active)
4,O=C1CC[C@@]2(O)C3Cc4ccc(O)c5c4C2(CCN3CC2CC2)[C@H]1O5 (some centres undefined),16.8% [setting not given] (active)
5,C[C@H](N)Cc1cccc(C(F)(F)F)c1,4.9% [setting not given] (active)
6,CC12NC(Cc3ccccc31)c1ccccc12 (centres undefined),3.8% [setting not given] (active)
7,C=CCN1C[C@@H](C)N([C@H](c2ccc(C(=O)N(CC)CC)cc2)c2cccc(OC)c2)C[C@@H]1C,7.5% (active)
8,NCC(O)c1ccc(O)cc1 (centres undefined),20.3% [setting not given] (active)
9,Cc1[nH]c2ccc(O)cc2c1CCN,79.3% [setting not given] (active)
10,COC(=O)C1=CCCN(C)C1,0.6% [setting not given] (active)
11,Cc1c(C(=O)c2cccc3ccccc23)c2cccc3c2n1[C@H](CN1CCOCC1)CO3,-2.1% [setting not given]
12,CN1C2CCC1CC(OC(c1ccccc1)c1ccccc1N)C2 (centres undefined),14.6% (active)
13,NC(Cn1oc(=O)[nH]c1=O)C(=O)O (centres undefined),-10.8%
14,CCN1C[C@@]2(COC)C3[C@@H](OC)C4[C@@H]1C3([C@@H]1C[C@@]3(O)[C@H](OC(=O)c5ccccc5)[C@@H]1[C@]4(OC(C)=O)[C@@H](O)[C@@H]3OC)[C@H](OC)C[C@H]2O,4.1% (active)
15,Clc1cc(I)cc(Cl)c1NC1=NCCN1,3.8% (active)
16,O=C(O)c1cc[c]([Hg][Cl])cc1,1% (active)
17,COc1ccccc1N1CCNCC1,-0.1% [setting not given]
18,O=S1(=O)N(CCN2CC=C(c3c[nH]c4cc(F)ccc34)CC2)c2cccc3c2N1CCC3,25.1% (active)
19,CC(Cc1ccc(OCC(=O)O)cc1)NCC(O)c1cccc(Cl)c1 (centres undefined),10.8% (active)
20,NCCCP(=O)(O)O,-9.2%
21,O=C(O)c1nn(Cc2ccc(Cl)cc2Cl)c2ccccc12,-13% [setting not given]
22,O=[N+]([O-])/C=C/c1ccc2c(c1)OCO2,19.2% (active)
23,C=C(C)[C@H]1Cc2c(ccc3c2O[C@@H]2COc4cc(OC)c(OC)cc4[C@@H]2C3=O)O1,-11.7% [setting not given]
24,c1ccc2c(c1)OCC(C1=NCCN1)O2 (centres undefined),3.2% (active)
25,O=C1C=CC(=O)C=C1,16.8% (active)

row,SMILES,inhibition
1,COc1ccc2c(c1)[C@@]13CCCC[C@H]1[C@@H](C2)NCC3,-2.6% [setting not given]
2,NNC(=O)c1ccc(O)cc1,3.3% (active)
3,NCCc1c[nH]c2ccc(O)cc12,80.8% (active)
4,Cc1c2ccncc2c(C)c2c1[nH]c1ccccc12,78.9% [setting not given] (active)
5,COc1ccc(C(CN(C)C)C2(O)CCCCC2)cc1 (centres undefined),7.4% (active)
6,CCCN1CCC[C@@H](c2cccc(O)c2)C1,25.8% (active)
7,CCC1(C2=NCCN2)Cc2ccccc2O1 (centres undefined),0.3% (active)
8,CCOC(=O)c1ncn2c1[C@@H]1CCCN1C(=O)c1cc(OC)ccc1-2,13.3% (active)
9,CCCN1CCC[C@@H]2Cc3nc(N)ncc3C[C@H]21,14.3% (active)
10,COc1ccc(C(=O)N2CCCC2=O)cc1,20.3% [setting not given] (active)
11,CC(C)Oc1cccnc1N(C)C1CCN(Cc2ccccc2)CC1,7% (active)
12,Oc1ccc2c3c1O[C@H]1c4[nH]c5c(c4C[C@@]4(O)[C@@H](C2)N(CC2CC2)CC[C@]314)C[C@@]1(O)[C@H]2Cc3ccc(O)c4c3[C@@]1(CCN2CC1CC1)[C@H]5O4,25.2% (active)
13,C[C@]12N[C@H](Cc3ccccc31)c1ccccc12,-13.1% [setting not given]
14,CC(C)N(CCC(C(N)=O)(c1ccccc1)c1ccccn1)C(C)C (centres undefined),39.4% [setting not given] (active)
15,CCS(=O)(=O)Nc1cccc(C(=C2CCCCC2)c2cnc[nH]2)c1,14.3% (active)
16,CCCN(CCC)CCc1c[nH]c2ccc(C(N)=O)cc12,-6.2% [setting not given]
17,COC(=O)N1CCN(C(=O)Cc2ccc(Cl)c(Cl)c2)C(CN2CCCC2)C1 (centres undefined),13.5% (active)
18,COc1ccc2c(c1)c(CCN1CCOCC1)c(C)n2C(=O)c1cccc(Cl)c1Cl,-15.7%
19,CC(C)=CCOc1c2occc2cc2ccc(=O)oc12,31.6% [setting not given] (active)
20,NCCc1ccc(S(=O)(=O)F)cc1,22.8% (active)
21,NCC(O)c1cc(O)c(O)cc1F (centres undefined),72.8% (active)
22,NC(N)=Nc1ccc2[nH]c3c(c2c1)C[C@@]1(O)[C@H]2Cc4ccc(O)c5c4[C@@]1(CCN2CC1CC1)[C@H]3O5,18.5% [setting not given] (active)
23,COc1ccc(OC)c(C(O)C(C)N)c1 (centres undefined),10.6% [setting not given] (active)
24,NNC(N)=O,13% (active)
